Compound activity (PubChem BioAssay)
SMN2 splice enh – enhancers of SMN2 splice variant expression; HEK293 SMN2-luciferase splicing reporter, luminescence, 30-36 h; Potency, µM (series often up to 46.1 µM), for the others: top-dose activity change, positive = activation, most hits filed as activators; 210,000 tested, 2.8% active; AID 1458; note: % of control where 0% means no effect; nearly all actives have a fitted effect of over 55% in size
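qHTS luciferase splicing reporter: luminescence rises when SMN2 exon 7 is included in transfected HEK293 cells. Compound exposure lasted 30-36 h at 37C, with 4.5 mM final sodium butyrate as control, followed by a ONE-Glo read.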
Rab9 promoter act – activates the Rab9 promoter | Potency, µM (series often up to 9.22 µM), without a hit: top-dose activation, negative = inhibition, most hits filed as activators | Huh7 Rab9 promoter-luciferase reporter, luminescence, 24 h | 320,000 tested, 2.8% active; note: % of control where 0% means no effect; nearly all actives have a fitted effect of over 60% in size
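Quantitative HTS format; Huh7 Rab9-luciferase reporter cells (1500/well) receive compound 2 h post-plating, incubate 24 h at 37 °C, then get luciferase reagent for 10 min before luminescence reading.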
FLuc modulator – counter-screen for miR-21 project: firefly luciferase inhibitors or activators; P08659; purified FLuc, Km substrates, luminescence inhibition; Potency, µM (doses to about 57.5 µM), inactives show at the top dose activity change, negative = inhibition, hits mostly inhibitors; 360,000 tested, 6.9% active;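 note: plate controls were vehicle for no effect and reference inhibitor for full effect; nearly all actives have a fitted effect of over 55% in size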
Target sequence (P08659 whole entry, looked up): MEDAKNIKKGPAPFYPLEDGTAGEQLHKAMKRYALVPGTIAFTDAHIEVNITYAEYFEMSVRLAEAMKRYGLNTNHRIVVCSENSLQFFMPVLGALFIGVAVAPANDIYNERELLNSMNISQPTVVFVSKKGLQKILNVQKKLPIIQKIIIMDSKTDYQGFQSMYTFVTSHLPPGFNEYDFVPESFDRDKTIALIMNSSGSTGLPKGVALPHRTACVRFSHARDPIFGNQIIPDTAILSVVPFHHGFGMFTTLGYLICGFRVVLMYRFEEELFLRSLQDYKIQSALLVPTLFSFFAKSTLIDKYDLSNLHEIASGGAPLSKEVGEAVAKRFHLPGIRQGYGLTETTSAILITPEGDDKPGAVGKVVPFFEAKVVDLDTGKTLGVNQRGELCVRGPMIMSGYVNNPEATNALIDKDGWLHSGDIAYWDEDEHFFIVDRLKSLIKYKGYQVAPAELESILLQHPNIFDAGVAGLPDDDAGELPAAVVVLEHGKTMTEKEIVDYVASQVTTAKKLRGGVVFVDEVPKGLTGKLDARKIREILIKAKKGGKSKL
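Purified P. pyralis luciferase, 10 nM final, with Km-level 10 uM D-luciferin and 10 uM ATP in 50 mM Tris acetate pH 7.5, 10 mM Mg acetate, 0.01% Tween-20, 0.05% BSA; 6-point qHTS titration about 60 µM downward; luminescence read.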
ELG1 DNA repair – inhibitors of ELG1-dependent DNA repair in HEK293T cells | HEK293T ELG1-luciferase reporter, luminescence, 16 h; DNA damage induced by 5-fluorouridine | AID 504467 | Potency, µM (highest dose often 46.1 µM), without a hit: top-dose activity change, negative = inhibition, usual class: inhibitors | 330,000 tested, 2.3% active; note: % is set by controls: 0 for no effect and ±100 for the full control effect; nearly all actives have a fitted effect of over 55% in size
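Overnight (16 hr) co-exposure of 2,000 cells/well to 5-fluorouridine and compound at 37 °C preceded detection. Luciferase was quantified via ONE-Glo luminescence; loss of signal denotes inhibition.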
ELG1 genotox – inducers of genotoxicity in HEK293T ELG1-luciferase cells; HEK293T ELG1-luciferase reporter, luminescence, 16 h; Potency, µM (titrated, usually from 46 µM), without a hit: top-dose activity change, positive = activation, actives largely listed as activators; 330,000 tested, 1.3% active; AID 504466; note: % of control where 0% means no effect; nearly all actives have a fitted effect of over 60% in size
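HEK293T cells expressing luciferase-tagged ELG1 were exposed to compound or DMSO vehicle for 16 hr at 37 °C and 5% CO2. Luciferase activity was then measured with ONE-Glo after 30 min at room temperature.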
NPC1 promoter act – activates the NPC1 promoter. Huh7 NPC1 promoter luciferase reporter, 24 h. Potency, µM (doses to about 9.22 µM), inactives show at the top dose activation, actives largely listed as activators. 320,000 tested, 2.4% active. AID 485313; note: % of control where 0% means no effect; nearly all actives have a fitted effect of over 60% in size
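Huh7 reporter cells (NPC1 promoter driving luciferase) are dosed with compound for 24 h at 37 °C, 5% CO2; luciferase detection reagent is then added and luminescence measured after 10 min at ambient temperature.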
Active calls of the source: *; ? = inconclusive; . = no result shown; ! = repeats disagree; [ ] = remark or other dose. Rows were chosen to be rich in hits. Some 9.3% of all compounds tested hit in one or more screens of this group. Calls come from the whole dose curve; as a rule, active = well fitted curve in the direction sought with a large enough effect; inconclusive = small, poorly fitted or top-dose-only effect, or another doubt; inactive = no such curve, though single readings can be large; an effect the other way counts as inactive or inconclusive. Potency is the fitted concentration of half-maximal effect.

SMILES	SMN2 splice enh	Rab9 promoter act	FLuc modulator	ELG1 DNA repair	ELG1 genotox	NPC1 promoter act
O=C(c1c(F)cccc1F)N1CCN(CCOc2ccccc2)CC1	.	-1.1%	3.2%	20.6µM*	-15.0%	-4.0%
O=C1N/C(=C/c2cccs2)C(=O)N1Cc1ccc(Br)cc1	7.0%	1.0%	-2.0%	14.5%	4.9%	-0.9%
Cc1ccc(C2=NS(=O)(=O)N(C)C(C(=O)Nc3cc(C)n(CC(=O)N4CCCCC4)n3)=C2)cc1	.	-2.9%	-0.1%	-6.2%	-7.0%	1.7%
S=C(NCCN1CCOCC1)Nc1ccc(Cl)cc1Cl	0.6%	-3.0%	1.5%	?	2.8%	-0.7%
COc1ccc(C(=O)NCC(c2cccnc2)N2CCN(c3ccccc3)CC2)cc1 (stereo unspecified)	.	.	-15.4%	.	.	.
Cc1nc(-c2ccc(C)c(S(=O)(=O)N3CCC(C(=O)Nc4ccc(Cl)cc4)CC3)c2)no1	.	.	-7.5%	.	.	.
CC(C)C(=O)NN(C(=O)C(C)C)c1nc2ccccc2s1	.	-4.9%	5.0%	-14.5%	0.7%	-5.4%
CC(C)CC(=O)OC1C(N2CCOCC2)c2c(ccc(/C=C/C(=O)N3CCOCC3)c2O)OC1(C)C (stereo unspecified)	8.8%	0.2%	1.3%	16.4µM*	-0.2%	-0.7%
COc1ccc(-c2cc(C(=O)Nc3c(C)n(C)n(-c4ccccc4)c3=O)no2)cc1	-15.1%	-6.4%	-0.2%	1.5%	10.4%	-0.2%
CCC(=O)Nc1ccccc1C(=O)C(=O)Nc1ccccc1	?	2.51µM*	2.4%	?	7.7%	?
COc1ccc(-c2nc3cc([N+](=O)[O-])ccc3o2)cc1	.	1.58µM*	0.477µM*	?	?	2.51µM*
CCOC(=O)Cc1ccc2sc(-c3ccccc3)nc2c1	15.8µM*	1.58µM*	0.477µM*	?	6.51µM*	3.16µM*
O=C(Nc1ccccc1C(=O)Nc1ccc(F)cc1)c1ccco1	.	-5.0%	?	-1.7%	-0.8%	-2.5%
CC(=O)Nc1ccc(NC(=O)C(C)OC(=O)c2oc3ccccc3c2C)cc1 (stereo unspecified)	.	-1.7%	-0.7%	?	?	-1.1%
N/C(=N\c1nc2ccccc2o1)NC(=O)c1ccccc1	13.2%	?	?	?	8.2µM*	3.98µM*
COc1cc(/C=C2\SC(=S)NC2=O)ccc1OS(=O)(=O)c1ccccc1	-43.7%	-3.3%	?	-15.3%	-7.8%	-4.1%
COc1ccc(-c2c(C)nn3c(N4CCN(Cc5ccccc5)CC4)cc(C)nc23)cc1OC	-48.5%	-14.1%	-1.5%	4.61µM*	-14.9%	-4.2%
CCc1ccc(NC(=O)N(Cc2c[nH]c3ccccc23)C2CCCCCC2)cc1	5.01µM*	.	-7.1%	.	.	.
O=C(O)C(=O)/C(=C\c1cccc(Cl)c1)c1ccc2ccccc2n1	11.2µM*	-0.3%	?	?	?	4.1%
CN(CC(=O)Nc1c(Cl)cccc1Cl)CC(=O)N(C)C1(C#N)CCCCC1	.	.	.	1.9%	0.3%	.
CSc1nc(-c2ccccc2)c(C#N)c(=O)[nH]1	.	-2.8%	-0.7%	-16.3%	-1.6%	0.2%
CC(=O)Oc1cccc(C(=O)Nc2ccc(NC(=O)c3cccs3)cc2)c1	.	?	-1.2%	?	?	4.47µM*
COc1ccc(-c2cc(C(=O)Nc3ccccc3F)on2)cc1	?	3.16µM*	-17.1%	?	?	0.7%
CN(C)c1ccc(C(=O)Nc2cccc(-c3nc4cccnc4s3)c2)cc1	.	.	1.8%	.	.	.
CC(C)CC(COCc1cccc(Cl)c1)N1CCN(C(=O)c2cccc(C(F)(F)F)c2)CCC1=O (stereo unspecified)	-35.9%	-4.4%	3.2%	-11.9%	-1.8%	1.6%
COc1cc2c(cc1NC(=O)CCCN1C(=O)CCC1=O)oc1ccccc12	?	16.8%	?	?	?	20.0%
NC1=NC[C@H](Cc2ccc(O)cc2)N1CC1CCCCC1	.	-4.3%	1.1%	-3.2%	-4.1%	-4.9%
C[C@@H](C(=O)NCCc1c[nH]c2ccccc12)[C@H]1C[C@]1(C)[C@H](NC(=O)OCc1ccccc1)c1ccccc1	-29.5%	-4.9%	1.9%	18.4µM*	-11.6%	-3.4%
